According to PubChem BioAssay (NCI):
The panel holds about 79,000 compounds, 15% with a hit somewhere; the sample as a whole holds those more often. Activity calls are given as the source filed them. Rule as the data show it: active = growth inhibition above about 70%; inactive = the rest.

Tests used:
[1] = NCI Yeast Anticancer Drug Screen. Data for the rad52 strain (AID 147);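 also: 0% = growth of vehicle-treated control cultures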; details: S. cerevisiae rad52 mutant growth inhibition, active compounds read high
Method in brief: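 Vehicle-treated cultures served as the reference for growth inhibition of compound-exposed yeast bearing a DNA repair mutation.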

[2] = NCI Yeast Anticancer Drug Screen. Data for the wt1 strain (AID 149);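 also: 0% = growth of vehicle-treated wt1 cultures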; details: S. cerevisiae wt1 strain (SPY 50644) growth inhibition, active compounds read high
Method in brief: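 Using yeast strain wt1, compound-induced growth inhibition was determined against vehicle-treated cultures.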

[3] = NCI Yeast Anticancer Drug Screen. Data for the rad50EPP+ strain (AID 151);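 also: 0% = growth of vehicle-treated control cultures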; details: S. cerevisiae rad50 mutant strain, active compounds read high
Method in brief: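 In this screen, rad50EPP+ yeast were exposed to compounds. Growth inhibition was scored against vehicle-treated controls.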

[4] = NCI Yeast Anticancer Drug Screen. Data for the mgt1 strain (AID 153); details: S. cerevisiae mgt1 mutant growth inhibition, active compounds read high
Method in brief: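 mgt1 strain exposed; growth vs vehicle control recorded as inhibition.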

[5] = NCI Yeast Anticancer Drug Screen. Data for the rad50 strain (AID 155);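 also: 0% = growth of vehicle-only cultures of the same strain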; details: S. cerevisiae rad50 strain growth inhibition, active compounds read high
Method in brief: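 Relative growth inhibition (compound vs vehicle) was measured in yeast with a defined repair-gene alteration.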

[6] = NCI Yeast Anticancer Drug Screen. Data for the mec2-1 strain (AID 157); details: S. cerevisiae mec2-1 strain, active compounds read high
Method in brief: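 Vehicle-treated cultures served as reference for growth inhibition of compound-exposed mec2-1 yeast.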

[7] = NCI Yeast Anticancer Drug Screen. Data for the rad14 strain (AID 159);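 also: 0% = growth of vehicle-treated control cultures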; details: S. cerevisiae rad14 strain growth inhibition, active compounds read high
Method in brief: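 Screen for anticancer potential: a yeast strain altered in DNA damage repair is grown with compound, and reduced growth is quantified against vehicle controls.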

[8] = NCI Yeast Anticancer Drug Screen. Data for the sgs1 mgt1 strain (AID 161);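 also: 0% = growth of cultures given vehicle only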; details: S. cerevisiae sgs1 mgt1 strain, active compounds read high
Method in brief: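 Read-out: growth inhibition vs vehicle controls. Cells: mutant yeast strain deficient in DNA damage repair.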

[9] = NCI Yeast Anticancer Drug Screen. Data for the CLN2oe strain (AID 163);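 also: 0% = growth of vehicle-only control cultures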; details: S. cerevisiae CLN2oe strain, active compounds read high
Method in brief: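 Inhibition relative to vehicle-treated yeast is reported. Cells: strain with genetic alteration in cell-cycle control, grown with compound.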

[10] = NCI Yeast Anticancer Drug Screen. Data for the cln2 rad14 strain (AID 165);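 also: 0% = growth equal to vehicle treated cultures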; details: S. cerevisiae cln2 rad14 strain, active compounds read high
Method in brief: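 Each compound was tested on cln2 rad14 yeast. Inhibition of growth was calculated against vehicle-exposed controls.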

[11] = NCI Yeast Anticancer Drug Screen. Data for the bub3 strain (AID 167); details: S. cerevisiae bub3 mutant strain, active compounds read high
Method in brief: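 Screening used yeast with an engineered genetic alteration affecting cell cycle control. Compound-exposed cultures were compared with vehicle cultures, and reduced growth was taken as inhibition.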

[12] = NCI Yeast Anticancer Drug Screen. Data for the wt2 strain (AID 169);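 also: 0% = growth of vehicle-treated yeast cultures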; details: S. cerevisiae wt2 strain growth inhibition, active compounds read high
Method in brief: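 Inhibition of yeast growth was determined after compound treatment, normalised to controls receiving only vehicle.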

[13] = NCI Yeast Anticancer Drug Screen. Data for the mlh1 strain (AID 171);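 also: 0% = growth of vehicle-treated control cultures of the same strain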; details: S. cerevisiae mlh1 strain growth inhibition, active compounds read high
Method in brief: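 Vehicle-normalised growth inhibition of a repair- or checkpoint-altered yeast strain following compound treatment.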

[14] = NCI Yeast Anticancer Drug Screen. Data for the sgs1 strain (AID 173);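 also: 0% = growth of vehicle-only control cultures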; details: S. cerevisiae sgs1 mutant, active compounds read high
Method in brief: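 Screen format: yeast with repair or checkpoint alterations, compound exposure, growth read relative to vehicle.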

[15] = NCI Yeast Anticancer Drug Screen. Data for the mlh1 rad18 strain (AID 175); details: S. cerevisiae mlh1 rad18 strain growth inhibition, active compounds read high
Method in brief: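 Vehicle-treated cultures served as the reference for growth inhibition in a yeast strain carrying DNA damage repair alterations exposed to each compound.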

[16] = NCI Yeast Anticancer Drug Screen. Data for the rad18 strain (AID 177); details: S. cerevisiae rad18 mutant growth inhibition, active compounds read high
Method in brief: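 Test articles were incubated with altered yeast defective in DNA damage repair. Results are given as inhibition of growth versus vehicle.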

[17] = at 5.0 µM (retest, dose inferred, filed as 0.5)
[18] = at 50.0 µM (retest, dose inferred, filed as 5.0)

Measured: growth inhibition

Clc1ccc(NCNC2Nc3ccccc3N2)cc1Cl
inactive: [1]; at 1.2 µM -1% | [1]; at 3.7 µM -1% | [1]; at 11.0 µM 18% | [2]; at 1.2 µM 2% | [2]; at 3.7 µM 7% | [2]; at 11.0 µM 8% | [3]; at 1.2 µM 8% | [3]; at 3.7 µM 16% | [4]; at 1.2 µM -4% | [4]; at 3.7 µM -3% | [4]; at 11.0 µM 4% | [5]; at 1.2 µM -1% | [5]; at 3.7 µM -3% | [5]; [17] 4% | [5]; at 11.0 µM 17% | [5]; at 50.0 µM 25.6% | [6]; at 1.2 µM 0% | [6]; at 3.7 µM 5% | [6]; [17] -6% | [6]; at 11.0 µM 17% | [6]; at 50.0 µM 9.15% | [7]; at 1.2 µM 0% | [7]; at 3.7 µM 3% | [7]; at 11.0 µM 13% | [8]; [17] 18% | [8]; at 50.0 µM 8.15% | [9]; at 1.2 µM -5% | [9]; at 3.7 µM -13% | [9]; at 11.0 µM -3% | [10]; [17] 20% | [10]; at 50.0 µM -9.7% | [11]; at 1.2 µM 1% | [11]; at 3.7 µM -8% | [11]; [17] 26% | [11]; at 11.0 µM -2% | [11]; at 50.0 µM 10.2% | [12]; at 1.2 µM -4% | [12]; at 3.7 µM -1% | [12]; at 11.0 µM 9% | [13]; at 1.2 µM -2% | [13]; at 3.7 µM 0% | [13]; at 11.0 µM 13% | [14]; at 1.2 µM 1% | [14]; at 3.7 µM 5% | [14]; at 11.0 µM 34% | [15]; [17] 55% | [15]; at 50.0 µM 29.8% | [16]; at 1.2 µM 27% | [16]; at 3.7 µM 65%
active: [1]; at 33.0 µM 97% | [1]; at 100.0 µM 98% | [2]; at 33.0 µM 81% | [2]; at 100.0 µM 99% | [3]; at 11.0 µM 88% | [3]; at 33.0 µM 98% | [3]; at 100.0 µM 98% | [4]; at 33.0 µM 85% | [4]; at 100.0 µM 99% | [5]; at 33.0 µM 93% | [5]; [18] 99% | [5]; at 100.0 µM 98% | [6]; at 33.0 µM 93% | [6]; [18] 99% | [6]; at 100.0 µM 98% | [7]; at 33.0 µM 96% | [7]; at 100.0 µM 99% | [8]; [18] 99% | [9]; at 33.0 µM 89% | [9]; at 100.0 µM 98% | [10]; [18] 83% | [11]; at 33.0 µM 91% | [11]; [18] 99% | [11]; at 100.0 µM 99% | [12]; at 33.0 µM 91% | [12]; at 100.0 µM 98% | [13]; at 33.0 µM 71% | [13]; at 100.0 µM 99% | [14]; at 33.0 µM 92% | [14]; at 100.0 µM 99% | [15]; [18] 98% | [16]; at 11.0 µM 92% | [16]; at 33.0 µM 96% | [16]; at 100.0 µM 98%

Cn1c(=O)c2c(nc(N)n2C2OC(CO)C(O)C2O)n(C)c1=O (stereo unspecified)
active: [5]; at 50.0 µM 87.4% | [6]; at 50.0 µM 92% | [8]; at 50.0 µM 85.3% | [10]; at 50.0 µM 88.6% | [11]; at 50.0 µM 89% | [15]; at 50.0 µM 83.8%
inactive: [1]; at 1.2 µM -2% | [1]; at 3.7 µM -1% | [1]; at 11.0 µM -4% | [1]; at 33.0 µM -4% | [1]; at 100.0 µM 0% | [2]; at 1.2 µM -1% | [2]; at 3.7 µM -1% | [2]; at 11.0 µM -2% | [2]; at 33.0 µM -2% | [2]; at 100.0 µM 1% | [3]; at 1.2 µM -1% | [3]; at 3.7 µM 1% | [3]; at 11.0 µM 1% | [3]; at 33.0 µM -1% | [3]; at 100.0 µM 2% | [4]; at 1.2 µM -1% | [4]; at 3.7 µM -2% | [4]; at 11.0 µM 7% | [4]; at 33.0 µM -7% | [4]; at 100.0 µM 0% | [5]; at 1.2 µM -2% | [5]; at 3.7 µM 0% | [5]; [17] 17% | [5]; at 11.0 µM -11% | [5]; at 33.0 µM -1% | [5]; [18] 22% | [5]; at 100.0 µM 1% | [6]; at 1.2 µM 0% | [6]; at 3.7 µM 1% | [6]; [17] -2% | [6]; at 11.0 µM 1% | [6]; at 33.0 µM -3% | [6]; [18] -19% | [6]; at 100.0 µM -2% | [7]; at 1.2 µM -4% | [7]; at 3.7 µM -4% | [7]; at 11.0 µM -6% | [7]; at 33.0 µM -7% | [7]; at 100.0 µM 0% | [8]; [17] -17% | [8]; [18] 20% | [9]; at 1.2 µM 1% | [9]; at 3.7 µM -3% | [9]; at 11.0 µM 3% | [9]; at 33.0 µM 3% | [9]; at 100.0 µM 10% | [10]; [17] -9% | [10]; [18] 50% | [11]; at 1.2 µM 0% | [11]; at 3.7 µM 3% | [11]; [17] -19% | [11]; at 11.0 µM 12% | [11]; at 33.0 µM 15% | [11]; [18] 18% | [11]; at 100.0 µM 15% | [12]; at 1.2 µM -4% | [12]; at 3.7 µM -4% | [12]; at 11.0 µM -4% | [12]; at 33.0 µM -2% | [12]; at 100.0 µM 0% | [13]; at 1.2 µM -1% | [13]; at 3.7 µM -7% | [13]; at 11.0 µM -1% | [13]; at 33.0 µM 3% | [13]; at 100.0 µM -1% | [14]; at 1.2 µM -1% | [14]; at 3.7 µM -1% | [14]; at 11.0 µM -1% | [14]; at 33.0 µM -2% | [14]; at 100.0 µM 1% | [15]; [17] 2% | [15]; [18] 37% | [16]; at 1.2 µM -1% | [16]; at 3.7 µM 2% | [16]; at 11.0 µM -1% | [16]; at 33.0 µM -2% | [16]; at 100.0 µM -2%
